Among the data in ChEMBL document CHEMBL4513141, “CO-ADD screening of NIH (USA) - Clinical Collection” (2021) are Inhibition values, retold here.

Measured potencies and affinities stand elsewhere.

As usually defined, the Inhibition is the relative decrease from the control value, in per cent.

The subject of this test is Escherichia coli. The settings on record: Concentration 20 uM; ASSAY_TEST Inhibition of Bacterial Growth; detection method Absorption (OD600); MEDIA CAMHB; plate type 384well; NBS; CORNING #3640; time 18 hr.
In the case of `CC(COc1ccccc1Cc1ccccc1)N1CCCCC1.O=P(O)(O)O` (centres undefined), the Inhibition came out at 7.84%.

Turning to `CCC1(c2ccccc2)C(=O)NCNC1=O` [PRIMIDONE], the Inhibition came to 3.86%. In the case of `CC(=O)O[C@]1(C(C)=O)CC[C@H]2[C@@H]3C[C@H](C)C4=CC(=O)CC[C@]4(C)[C@H]3CC[C@@]21C` [MEDROXYPROGESTERONE ACETATE] it was 2%; in that of `Nc1ccc2cn[nH]c2c1`, 5.89%. For the molecule `CNCCCC12CCC(c3ccccc31)c1ccccc12.Cl` [MAPROTILINE HYDROCHLORIDE], the Inhibition is 6.19%.

With `COc1cc2nc(N(C)CCCNC(=O)C3CCCO3)nc(N)c2cc1OC` (centres undefined) [ALFUZOSIN], the Inhibition is -0.93%. On to `CCOC(=O)C1(CCCCCCOc2ccc(Cl)cc2)CO1` (stereo not drawn) [rac-ETOMOXIR], for which the Inhibition is on record as -5.87%. Regarding `CCC(=C(c1ccccc1)c1ccc(OCCN(C)C)cc1)c1ccccc1`, the Inhibition is 6.04%. As for `CCN1CCC[C@H]1CNC(=O)c1cc(S(N)(=O)=O)ccc1OC` [LEVOSULPIRIDE], the Inhibition came to 3.44%.

Take `CC(C)C[C@H](NC(=O)[C@@H](O)[C@H](N)Cc1ccccc1)C(=O)O` [UBENIMEX]: the Inhibition is -1.57%. For `CC(C)NCC(O)COc1ccc(CCOCC2CC2)cc1.Cl` (centres undefined) [BETAXOLOL HYDROCHLORIDE], the Inhibition is 0.81%. For `CC(Cc1ccc(O)c(O)c1)(NN)C(=O)O.O` (centres undefined), the Inhibition is recorded as 3.56%.

`Cl.O=C1[C@H]2CCCC[C@H]2C(=O)N1CCCCN1CCN(c2nsc3ccccc23)CC1`: the Inhibition amounted to 0.37%. Turning to `O=C1[C@H](CC[C@H](O)c2ccc(F)cc2)[C@@H](c2ccc(O)cc2)N1c1ccc(F)cc1` [EZETIMIBE], the Inhibition is -0.7%. Take `Cc1ncc([N+](=O)[O-])n1CCO` [METRONIDAZOLE]: the Inhibition is reported as 2.82%. For the molecule `Nc1ncnc2c1ncn2[C@@H]1O[C@H](CO)[C@@H](O)[C@@H]1O` [VIDARABINE], the Inhibition is 6.8%. As for `CC1CC2C3CCC4=CC(=O)C=CC4(C)[C@@]3(Cl)C(O)CC2(C)C1(O)C(=O)CO` (some centres undefined), the Inhibition came to 5.77%. Take `O=C1c2c(O)cc(O)cc2O[C@H](c2ccc(O)c(O)c2)[C@H]1O` [(+)-TAXIFOLIN]: the Inhibition was -0.85%. The value for `CC(=O)SCC(Cc1ccccc1)C(=O)NCC(=O)OCc1ccccc1` (centres undefined) [RACECADOTRIL] was -5.63%; that for `CC(C(=O)O)c1cccc(C(=O)c2ccccc2)c1` (centres undefined) [KETOPROFEN] was -2.29%.

For `Cc1ccc(Cl)c(Nc2ccccc2C(=O)[O-])c1Cl.O.[Na+]` [MECLOFENAMATE SODIUM], the Inhibition worked out at 2.5%. On to `C[C@@H]1CN(CCCn2c3ccccc3c3ccccc32)C[C@H](C)N1.Cl.O`, for which the Inhibition worked out at 5.61%. Consider `CCc1cccc2c3c([nH]c12)C(CC)(CC(=O)O)OCC3` (centres undefined) [ETODOLAC], for which the Inhibition is -6.35%. On to `OCc1cc(C(O)CNCCCCCCOCCCCc2ccccc2)ccc1O` (centres undefined) [SALMETEROL], for which the Inhibition worked out at 8.33%. Take `CC1(C)S[C@@H]2[C@H](/N=C/N3CCCCCC3)C(=O)N2[C@H]1C(=O)O` [AMDINOCILLIN]: the Inhibition was 1.83%. Regarding `CC(C(O)c1ccc(O)cc1)N1CCC(Cc2ccccc2)CC1.O.O=C(O)C(O)C(O)C(=O)O` (centres undefined), the Inhibition is -1.84%. In the case of `CC(=O)OCC(=O)[C@@]1(O)CC[C@H]2[C@@H]3C[C@H](C)C4=CC(=O)C=C[C@]4(C)[C@H]3[C@@H](O)C[C@@]21C` [METHYLPREDNISOLONE ACETATE], the Inhibition is -0.44%. For the molecule `CCOC(=O)[C@@H](CCc1ccccc1)N[C@@H](C)C(=O)N1CCC[C@H]1C(=O)O.O=C(O)/C=C\C(=O)O`, the Inhibition is listed as -3.24%. As to `CC(C[N+](C)(C)C)OC(N)=O.[Cl-]` (centres undefined) [BETHANECHOL CHLORIDE], the Inhibition is on record as -1.38%. Consider `O=C(O)c1cc2ccccc2c(Cc2c(O)c(C(=O)O)cc3ccccc23)c1O.OCCOCCN1CCN(C(c2ccccc2)c2ccc(Cl)cc2)CC1` [HYDROXYZINE PAMOATE], for which the Inhibition worked out at 0.33%. The value for `CNNCc1ccc(C(=O)NC(C)C)cc1.Cl` [PROCARBAZINE HYDROCHLORIDE] was -2.72%; that for `COc1cc(C(=O)NC2CCCNC2)cc(OC)c1OC` (centres undefined) [TROXIPIDE] was 2.83%. The value for `CCCC1O[C@@H]2C[C@H]3[C@@H]4CCC5=CC(=O)C=C[C@]5(C)[C@H]4[C@@H](O)C[C@]3(C)[C@]2(C(=O)CO)O1` (some centres undefined) [BUDESONIDE] was -1.42%; that for `NS(=O)(=O)c1cc2c(cc1Cl)NCNS2(=O)=O` [HYDROCHLOROTHIAZIDE] was -0.12%.
